Records with an inconclusive call do not appear. Calls of active or inactive are those of the source. Unless noted, calls come from the whole dose curve; as a rule, active = well fitted curve in the direction sought with a large enough effect in the repeat runs; inconclusive = weak or mixed curves; inactive = no such curve, though single readings can be large; an effect the other way counts as inactive or inconclusive.
Assays:
[1] = qHTS assay to identify small molecule antagonists of the sonic hedgehog signaling (Shh) pathway (AID 1259369; calls by dose curve; note: nearly all actives have a fitted effect of over 45% in size)
In short: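 NIH/3T3 stable Gli1-Luc clone, 2,000 cells/well, 4hr settle; cpd + conditioned medium 24hr; Luc reagent 30min RT; luminescence.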

[2] = qHTS assay to identify small molecule agonists of the androgen receptor (AR) signaling pathway in the presence of an antagonist - cell viability counter screen (AID 1259379); note: nearly all actives have a fitted effect of over 25% in size; note: potency is the fitted concentration of half-maximal effect
In short: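 MDA-kb2 viability measured by CellTiter-Fluor fluorescence in the same wells as the luciferase signal; nilutamide 3.0uM final; 15-point compound titration; 16 hr at 37C.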

[3] = qHTS assay to identify small molecule antagonists of the estrogen receptor beta (ER-beta) signaling pathway - cell viability counter screen (AID 1259382); note: nearly all actives have a fitted effect of over 55% in size; note: potency is the fitted concentration of half-maximal effect
In short: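 Readout: luminescence, CellTiter-Glo, same wells as bla assay. System: ER-beta-UAS-bla GripTite HEK293T, 2% charcoal-stripped FBS. Exposure: compounds plus 1nM 17-beta-estradiol, 16 hr, 37C.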

[4] = qHTS assay to identify small molecule agonists or antagonists of the thyroid stimulating hormone receptor (TSHR) signaling pathway - wild type cell line counter screen (AID 1259384; calls by dose curve)
In short: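 Wild-type Hek293 cells, 800/well, 18 h at 37C, then compound with Ro20-1724 for 30 min RT. cAMP by HTRF (cAMP-d2/anti-cAMP cryptate), 1 h RT, fluorescence read. 15 concentrations, triplicates.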

[5] = qHTS assay to identify small molecule agonists of the estrogen receptor beta (ER-beta) signaling pathway - cell viability counter screen (AID 1259380); note: nearly all actives have a fitted effect of over 30% in size; note: potency is the fitted concentration of half-maximal effect
In short: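 Measured: luminescence from CellTiter-Glo after 30 min at room temperature, added to wells already read for the LiveBLAzer FRET reporter (2 hr substrate); ER-beta-UAS-bla HEK293T cells had 16 hr compound treatment at 37C, 5% CO2.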

[6] = target: Estrogen receptor (Homo sapiens) (UniProt P03372); test: qHTS assay to identify small molecule agonists of the estrogen receptor alpha (ER-alpha) signaling pathway in the presence of an antagonist (AID 1259383; calls by dose curve; note: nearly all actives have a fitted effect of over 15% in size; note: potency is the fitted concentration of half-maximal effect; for activation: top concentration of the series differs between compounds)
Chain of Estrogen receptor (Homo sapiens) (P03372 whole entry, looked up): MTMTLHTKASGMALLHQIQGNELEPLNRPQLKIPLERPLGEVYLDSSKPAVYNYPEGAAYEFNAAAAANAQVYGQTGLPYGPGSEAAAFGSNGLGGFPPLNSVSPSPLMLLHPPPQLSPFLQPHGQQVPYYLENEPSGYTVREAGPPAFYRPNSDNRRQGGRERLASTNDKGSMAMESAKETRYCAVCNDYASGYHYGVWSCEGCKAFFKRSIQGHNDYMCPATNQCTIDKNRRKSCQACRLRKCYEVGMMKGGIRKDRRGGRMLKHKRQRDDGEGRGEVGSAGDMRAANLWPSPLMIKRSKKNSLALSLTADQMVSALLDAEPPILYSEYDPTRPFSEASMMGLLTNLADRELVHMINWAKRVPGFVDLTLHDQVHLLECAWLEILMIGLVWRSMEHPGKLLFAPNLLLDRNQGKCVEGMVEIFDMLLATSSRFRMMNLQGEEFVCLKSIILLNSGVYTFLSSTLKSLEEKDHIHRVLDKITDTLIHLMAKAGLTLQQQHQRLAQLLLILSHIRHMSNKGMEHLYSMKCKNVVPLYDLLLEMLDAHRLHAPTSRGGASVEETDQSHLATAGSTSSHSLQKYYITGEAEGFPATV
In short: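 Quantitative HTS confirmation: compounds titrated at 15 concentrations onto estrogen-deprived VM7Luc4E2 cells carrying a four-ERE luciferase construct, with ICI-182,780 present at 10.0nM final. Signal is luminescence after 22hr exposure.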

[7] = target: Estrogen receptor beta (Homo sapiens) (UniProt Q92731); test: qHTS assay to identify small molecule agonists of the estrogen receptor beta (ER-beta) signaling pathway (AID 1259377; active = well fitted activation curve with a large enough effect in the signal ratio in the repeat runs, not every such curve was filed as active; the % refers to the signal ratio; note: potency is the fitted concentration of half-maximal effect)
Chain of Estrogen receptor beta (Homo sapiens) (Q92731 whole entry, looked up): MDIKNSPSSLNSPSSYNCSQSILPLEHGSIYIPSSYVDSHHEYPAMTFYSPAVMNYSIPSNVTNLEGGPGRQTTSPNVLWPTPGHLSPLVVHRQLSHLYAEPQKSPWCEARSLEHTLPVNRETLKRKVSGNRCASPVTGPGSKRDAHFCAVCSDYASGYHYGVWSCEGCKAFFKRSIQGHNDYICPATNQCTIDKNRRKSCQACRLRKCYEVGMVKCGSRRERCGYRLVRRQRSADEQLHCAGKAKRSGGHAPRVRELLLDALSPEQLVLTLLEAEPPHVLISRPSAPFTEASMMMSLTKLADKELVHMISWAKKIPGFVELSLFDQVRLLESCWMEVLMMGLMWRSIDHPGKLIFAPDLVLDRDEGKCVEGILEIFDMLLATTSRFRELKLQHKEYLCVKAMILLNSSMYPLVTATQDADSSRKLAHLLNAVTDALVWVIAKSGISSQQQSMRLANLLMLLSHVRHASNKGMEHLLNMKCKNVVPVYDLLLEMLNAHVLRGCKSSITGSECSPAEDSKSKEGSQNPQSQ
In short: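 Ratiometric beta-lactamase FRET read-out came after 2 h substrate loading at room temperature. It followed 16 h compound treatment at 37C of GripTite HEK293T cells carrying a UAS-bla reporter, plated in 2% charcoal-stripped FBS medium.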

[8] = target: Thyrotropin receptor (Homo sapiens) (UniProt P16473); test: qHTS assay to identify small molecule antagonists of the thyroid stimulating hormone receptor (TSHR) signaling pathway (AID 1259385; calls by dose curve; note: nearly all actives have a fitted effect of over 20% in size; note: potency is the fitted concentration of half-maximal effect)
Chain of Thyrotropin receptor (Homo sapiens) (P16473 whole entry, looked up): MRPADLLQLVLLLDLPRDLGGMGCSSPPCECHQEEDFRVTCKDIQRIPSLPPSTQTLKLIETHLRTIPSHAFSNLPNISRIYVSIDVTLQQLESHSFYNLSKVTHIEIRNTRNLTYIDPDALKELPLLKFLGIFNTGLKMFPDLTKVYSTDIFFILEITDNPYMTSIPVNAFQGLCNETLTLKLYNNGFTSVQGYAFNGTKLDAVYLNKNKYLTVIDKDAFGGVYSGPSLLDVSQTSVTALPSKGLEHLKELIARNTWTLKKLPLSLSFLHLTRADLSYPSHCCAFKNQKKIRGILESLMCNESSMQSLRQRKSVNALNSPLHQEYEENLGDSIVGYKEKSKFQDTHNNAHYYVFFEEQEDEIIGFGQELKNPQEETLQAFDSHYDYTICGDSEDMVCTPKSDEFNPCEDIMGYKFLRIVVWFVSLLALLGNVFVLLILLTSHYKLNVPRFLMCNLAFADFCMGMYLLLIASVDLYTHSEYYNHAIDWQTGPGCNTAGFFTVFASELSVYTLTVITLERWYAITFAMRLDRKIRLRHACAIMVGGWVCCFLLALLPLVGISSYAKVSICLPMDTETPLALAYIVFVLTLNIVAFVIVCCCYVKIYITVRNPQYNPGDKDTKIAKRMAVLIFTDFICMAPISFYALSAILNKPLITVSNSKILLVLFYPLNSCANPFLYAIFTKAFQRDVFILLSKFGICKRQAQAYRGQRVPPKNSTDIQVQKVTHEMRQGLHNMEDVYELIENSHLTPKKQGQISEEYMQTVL
In short: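 TSHR-HEK293 cells (800/well) plated 18 h, then compounds with Ro20-1724 and TSH at 1.5 ng/mL final, 30 min at room temperature. cAMP quantified by HTRF (cAMP-d2/anti-cAMP-cryptate, 1 h); 15 concentrations in triplicate.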

[9] = target: Estrogen receptor beta (Homo sapiens) (UniProt Q92731); test: qHTS assay to identify small molecule antagonists of the estrogen receptor beta (ER-beta) signaling pathway (AID 1259378; active = well fitted inhibition curve with a large enough effect in the signal ratio in the repeat runs, not every such curve was filed as active; the % refers to the signal ratio; note: potency is the fitted concentration of half-maximal effect)
In short: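 ER-beta-UAS-bla HEK293T cells in 2% charcoal-stripped FBS medium treated with compound plus 1nM final 17-beta-estradiol for 16 hr at 37C. Beta-lactamase reporter read by FRET substrate fluorescence after 2 hours at room temperature.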

[10] = target: Androgen receptor (Homo sapiens) (UniProt P10275); test: qHTS assay to identify small molecule agonists of the androgen receptor (AR) signaling pathway in the presence of an antagonist (AID 1259381; calls by dose curve; note: nearly all actives have a fitted effect of over 15% in size)
Chain of Androgen receptor (Homo sapiens) (P10275 whole entry, looked up): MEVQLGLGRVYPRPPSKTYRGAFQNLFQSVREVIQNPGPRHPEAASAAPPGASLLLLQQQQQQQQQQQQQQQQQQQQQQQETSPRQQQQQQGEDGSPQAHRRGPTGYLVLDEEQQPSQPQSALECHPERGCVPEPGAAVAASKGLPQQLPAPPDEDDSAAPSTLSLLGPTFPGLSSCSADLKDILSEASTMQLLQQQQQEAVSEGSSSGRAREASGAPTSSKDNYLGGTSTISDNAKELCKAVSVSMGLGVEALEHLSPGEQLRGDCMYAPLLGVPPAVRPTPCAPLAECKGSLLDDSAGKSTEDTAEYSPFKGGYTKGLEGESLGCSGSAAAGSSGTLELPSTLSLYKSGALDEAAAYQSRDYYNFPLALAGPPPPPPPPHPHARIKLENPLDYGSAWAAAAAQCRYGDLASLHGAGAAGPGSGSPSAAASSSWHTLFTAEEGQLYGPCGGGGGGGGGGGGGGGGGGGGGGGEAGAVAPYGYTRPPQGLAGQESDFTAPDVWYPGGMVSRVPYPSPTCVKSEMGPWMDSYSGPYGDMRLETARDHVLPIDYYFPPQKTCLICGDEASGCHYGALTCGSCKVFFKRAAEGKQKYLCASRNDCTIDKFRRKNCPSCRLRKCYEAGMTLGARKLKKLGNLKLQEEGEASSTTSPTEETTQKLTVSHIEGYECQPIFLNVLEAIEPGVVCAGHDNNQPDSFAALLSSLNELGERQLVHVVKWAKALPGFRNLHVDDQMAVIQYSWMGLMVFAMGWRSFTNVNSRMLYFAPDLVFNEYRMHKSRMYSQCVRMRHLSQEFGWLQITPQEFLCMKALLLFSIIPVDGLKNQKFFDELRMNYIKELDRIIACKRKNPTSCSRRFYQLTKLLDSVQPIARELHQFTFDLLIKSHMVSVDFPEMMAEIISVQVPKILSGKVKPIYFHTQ
In short: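 Luminescent ONE-Glo read, 30min at room temperature, follows 16hr compound exposure (15 concentrations) of MDA-kb2 cells at 37C, 0% CO2, with nilutamide added at 3.0uM final.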
% is set by controls: 0 for no effect and ±100 for the full control effect.

CC(=O)Nc1ccc(C)cc1C
inactive: Potency [1] | Potency [2] | Potency [3] | outcome [4]

Nc1ccc(N=Nc2ccccc2)c(N)c1
inactive: Potency [1] | Potency [6]
active: Potency [2] 26.7 µM | Potency [5] 26.7 µM

Cc1ccc2c(Br)cc(Br)c(O)c2n1
active: Potency [5] 11.9 µM
inactive: Potency [7] | Potency [3]

Cc1ccccc1N=C(N)Nc1ccccc1C
inactive: Potency [2] | Potency [5] | Potency [3] | Potency [6] | outcome [4] | Potency [8]

O=C(O)CCCCCCCCCCCBr
inactive: Potency [7] | Potency [9] | Potency [2] | Potency [6]

Cc1cc(O)ccc1O
active: Potency [9] 55.1 µM | Potency [5] 61.8 µM | Potency [3] 61.8 µM
inactive: Potency [7]

CC1CC(OC(=O)C(O)c2ccccc2)CC(C)(C)N1C (stereo not given)
inactive: Potency [7] | Potency [9] | Potency [2] | Potency [5] | Potency [3] | outcome [4] | Potency [8]

CC(CC1c2ccccc2CCc2ccccc21)CN(C)C (stereo not given)
inactive: Potency [7] | Potency [2] | Potency [6]
active: Potency [5] 33.5 µM | Potency [3] 21.1 µM

COc1ccccc1N1CCN(CCCCNC(=O)c2ccc(-c3ccc(C(C)=O)cc3)cc2)CC1
active: Potency [8] 18.8 µM
inactive: Potency [5] | Potency [3] | Potency [6] | outcome [4]

C1COC1
inactive: Potency [7] | Potency [9] | Potency [2] | Potency [5] | Potency [3] | Potency [6] | outcome [4]

O=C1C(=O)c2ccccc2C(O)=C1C1CCC(c2ccc(Cl)cc2)CC1 (stereo not given)
inactive: Potency [7] | Potency [6]
active: Potency [2] 23.7 µM | Potency [5] 2.66 µM

C/C=C\C/C=C/CCCCCCCCOC(C)=O
inactive: Potency [6] | outcome [4] | Potency [8]
active: Potency [5] 61.1 µM

O=[N+]([O-])c1ccc(O/N=C/c2cc(Br)c(O)c(Br)c2)c([N+](=O)[O-])c1
active: Potency [2] 48.3 µM
inactive: Potency [3] | Potency [6]

CCOC(=O)C1=C(C)NC(C)=C(C(=O)OC)C1c1cccc(Cl)c1Cl (stereo not given)
inactive: Potency [7] | Potency [2] | Potency [3] | Potency [6]

O=C1NC(=O)c2cc([N+](=O)[O-])ccc21
inactive: Potency [7] | Potency [9] | Potency [2] | Potency [5] | Potency [3] | Potency [6] | outcome [4] | Potency [8]

CCCC(C(=O)OCCN(CC)CC)(c1ccccc1)c1ccccc1
inactive: Potency [7] | Potency [9] | Potency [6] | outcome [4] | Potency [8]
active: Potency [5] 29.8 µM

COC(=O)C1=C(C)NC(C)=C(C(=O)O[C@@H]2CCCN(Cc3ccccc3)C2)[C@@H]1c1cccc([N+](=O)[O-])c1
inactive: Potency [7] | Potency [2] | Potency [5] | Potency [3] | Potency [6] | Potency [8]
active: Potency [9] 26.6 µM

CC1(C)[C@@H](OC(=O)CCC(=O)O)CC[C@]2(C)[C@H]3C(=O)C=C4[C@@H]5C[C@@](C)(C(=O)O)CC[C@]5(C)CC[C@@]4(C)[C@]3(C)CC[C@@H]12
inactive: Potency [7] | Potency [2] | Potency [5] | outcome [4]

CC(C)C(O)(c1ccc(OC(F)(F)F)cc1)c1cncnc1 (stereo not given)
inactive: Potency [2] | Potency [5] | Potency [3] | Potency [8]

C/C=C(/C(=C/C)c1ccc(O)cc1)c1ccc(O)cc1
active: Potency [7] 0.0019 µM | Potency [6] 0.015 µM
inactive: Potency [2] | Potency [5] | Potency [3] | Potency [8]

COC(=O)[C@H]1[C@H]2C[C@@H]3c4[nH]c5cc(OC)ccc5c4CCN3C[C@H]2C[C@@H](OC(=O)/C=C/c2ccc(O)c(OC)c2)[C@@H]1OC
inactive: Potency [7] | Potency [6] | outcome [4] | Potency [8]
active: Potency [5] 8.41 µM

CCCCCCNC(=O)n1cc(F)c(=O)[nH]c1=O
inactive: Potency [9] | Potency [2] | Potency [3] | outcome [4] | Potency [8]

COC(=O)CS
inactive: Potency [7] | Potency [2] | Potency [3] | Potency [6] | Potency [8]

CCCCCCCC/C=C\CCCCCCCCO
inactive: Potency [7] | Potency [9] | Potency [2] | Potency [5] | Potency [3] | outcome [4] | Potency [8]

CCOc1ccc(Cc2nccc3cc(OCC)c(OCC)cc23)cc1OCC
active: Potency [2] 29.8 µM
inactive: Potency [7] | Potency [5] | Potency [3] | Potency [6] | outcome [4]

CC(CN(C)C)C(C)(O)Cc1ccc(Cl)cc1 (stereo not given)
inactive: Potency [2] | Potency [3] | Potency [6] | outcome [4] | Potency [8]

CCCCCCCCCCC(=O)O
inactive: Potency [7] | Potency [2] | Potency [3] | Potency [6] | outcome [4] | Potency [8]

CC(C)=CC(=O)C=C(C)C
inactive: Potency [7] | Potency [9] | Potency [2] | Potency [5] | Potency [6] | outcome [4] | Potency [8]

CC1CC(C)C(=O)C1=O (stereo not given)
inactive: Potency [7] | Potency [9] | Potency [2] | Potency [5] | Potency [3] | outcome [4] | Potency [8]

O=C(CCc1ccc(O)cc1)c1c(O)cc(O)cc1O
active: Potency [7] 7.01 µM | Potency [6] 24.9 µM
inactive: Potency [5] | Potency [3] | outcome [4] | Potency [8]

CCCCCC[C@@H](O)C/C=C\CCCCCCCC(=O)OCC(O)CO (stereo not given in full)
inactive: Potency [2] | Potency [6]

C=C(C)CCCC(C)CCO (stereo not given)
inactive: Potency [7] | Potency [9] | Potency [2] | Potency [5] | Potency [3] | Potency [6] | outcome [4]

CC(=O)[C@H]1[C@H](C#N)C[C@H]2[C@@H]3CC=C4C[C@@H](O)CC[C@]4(C)[C@H]3CC[C@@]21C
inactive: Potency [7] | Potency [2] | Potency [6]
active: Potency [5] 29.5 µM

COc1ccccc1N1CCN(CC(O)COc2cccc3ccccc23)CC1 (stereo not given)
inactive: Potency [7] | Potency [2] | Potency [8]
active: Potency [9] 23.7 µM | Potency [5] 5.96 µM | Potency [3] 5.96 µM

CC(C)Nc1cccnc1N1CCN(C(=O)c2cc3cc(NS(C)(=O)=O)ccc3[nH]2)CC1
active: Potency [5] 26.6 µM
inactive: Potency [7] | Potency [9] | Potency [2] | Potency [6] | outcome [4] | Potency [8]

CC(C)(c1ccccc1)c1ccccc1
inactive: Potency [2] | Potency [5] | Potency [3] | outcome [4] | Potency [8]

CCCCCCCC/C=C\CCCCCCCCCCCC(=O)O
inactive: Potency [2] | Potency [5] | Potency [10] | Potency [3] | Potency [6]

CN(C)CCC=C1c2ccccc2C=Cc2ccccc21
active: Potency [5] 26.6 µM | Potency [8] 29.8 µM
inactive: Potency [6] | outcome [4]

c1ccc(C[n+]2cccc3ccccc32)cc1
active: Potency [2] 48.6 µM
inactive: Potency [7] | Potency [5] | Potency [3] | Potency [6]

Oc1c(I)cc(I)c2cccnc12
active: Potency [9] 6.68 µM
inactive: Potency [3] | Potency [6] | outcome [4] | Potency [8]

Cc1cc(=O)c2c(O)c3c(O)cc(=O)c4c3c3c(cc(O)c1c23)C(C)(C)C=4O
active: Potency [2] 1.46 µM
inactive: activation [7] -11.3% [at 19 µM] | cAMP activity change [4] 14.8% [at 18.9 µM]

C[C@@H](CN(C)C)CN1c2ccccc2Sc2ccccc21
inactive: Potency [7] | Potency [6]
active: Potency [9] 23.7 µM | Potency [5] 18.8 µM

From PubChem BioAssay (Tox21)
